A short description of assay [1]: IUF_NPC2-5_viability_120hr: Viability Assessment at 120 hours in the Leibniz Research Institute for Environmental Medicine (IUF) Neural Progenitor Cell Migration and Differentiation Assay (NPC2-5) (AID 2284312). An outline of the steps: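 Human fetal (GW 16-19) neural progenitor spheres of 0.3 mm were plated on poly-D-lysine/laminin in N2 differentiation medium and exposed from day 0 for 120 h, with half-medium refresh at day 3. Viability was read as alamar blue resazurin-to-resorufin fluorescence against DMSO.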

In assay [2] the test system is Brachyury (BRA) Protein Expression, Deisenroth Lab, TBXT (gene 6862). The experiment in a line: CCTE_Deisenroth_DEVTOX-GLR_legacy_Bra: (Legacy) CCTE's DevTox GLR-Endo Assay Evaluation of Brachyury (BRA) Protein Expression, Deisenroth Lab (AID 2284329). An outline of the steps:
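RUES2-GLR human pluripotent cells differentiated 48 h with two 24-h-interval chemical exposures (1 nM - 200 uM, 10 points); fixed, nuclear-stained, imaged. Bra+ cell percentage (intensity 5x BMAD above pluripotent control median) fitted relative to 0.2% DMSO.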

Assay [3] is described as follows: CCTE_Deisenroth_DEVTOX-GLR_legacy_CellCount: (Legacy) Viability Assessment in CCTE's DevTox GLR-Endo Assay, Deisenroth Lab (AID 2284331). The note with it: actives raise or lower the signal. An outline of the steps:
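Seed RUES2-GLR 24 h; differentiate 48 h, dosing at 0 and 24 h; fix, stain nuclei; image 5 fields/well; count nuclei. Conc. 1 nM - 200 uM, single technical replicate, n=4 experiments; bidirectional fit vs 0.2% DMSO.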

A short description of assay [4]: IUF_NPC1_cytotoxicity_72hr: Cytotoxicity Assessment at 72 hours in the Leibniz Research Institute for Environmental Medicine (IUF) Neural Progenitor Cell Proliferation Assay (NPC1) (AID 2284332; active = hit-call score of the fitted dose curve at least 0.9, where 1 is the maximum;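 also: rising LDH signal means more cytotoxicity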). An outline of the steps:
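Single human fetal cortex neural progenitor spheres (GW 16-19, 0.25-0.35 mm) in EGF/FGF proliferation medium were exposed to compound for 72 h at 37C without renewal. Medium LDH release was read as resorufin fluorescence and fitted as gain-of-signal.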

Assay [5] deals with SRY-box transcription factor 17 (SOX17) Protein Expression, Deisenroth Lab, SOX17 (gene 64321). The experiment in a line: CCTE_Deisenroth_DEVTOX-GLR_legacy_Sox17: (Legacy) CCTE's DevTox GLR-Endo Assay Evaluation of SRY-box transcription factor 17 (SOX17) Protein Expression, Deisenroth Lab (AID 2284341). The note with it: actives raise or lower the signal. An outline of the steps:
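Using the RUES2-GLR line, compounds are tested as 10-point series during 48-h defined-media differentiation. Sox17 reporter fluorescence per cell determines positivity; endpoint is percentage positive, analysed bidirectionally versus DMSO baseline.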

The next assay relates to IYD (gene 389434). The experiment in a line: CCTE_GLTED_hIYD: CCTE's human Iodotyrosine Deiodinase (xIYD) Inhibition Assay, Great Lakes Toxicology and Ecology Division (GLTED) Lab (AID 2284317; active = hit-call score of the fitted dose curve at least 0.9, where 1 is the maximum;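 also: cell-free human IYD enzyme made in baculovirus insect cells; iodide freed from monoiodotyrosine measured by cerium arsenite color change at 420 nm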). An outline of the steps: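 Human IYD expressed in a baculovirus-insect cell system was incubated 3 h with monoiodotyrosine and test chemical. Released iodide, separated on Dowex columns, was quantified by the Sandell-Kolthoff reaction at 420 nm; plates were normalized to MNT and DMSO/NaOH controls.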

Assay [6] can be described thus: VALA_TUBIPS_Antagonist_TubuleLength: VALA Sciences human iPS-derived Endothelial Tubule Formation (TUBIPS) Antagonist Assay (AID 2284313; active = hit-call score of the fitted dose curve at least 0.9, where 1 is the maximum). An outline of the steps:
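Cells grown 3 days with 10 ng/ml VEGF, then exposed to compounds in VEGF medium for another 3 days. After fixation, nuclear stain and CD31 immunofluorescence imaging gave mean total tubule length against 0.1% DMSO; suramin (100 uM) inhibition control.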

A short description of assay [7]: VALA_MIGHUV2_WoundArea: VALA Sciences human Umbilical Vein Endothelial Cell Migration (MIGHUV) Assay, Area of Scratch Wound after Recovery (AID 2284316; active = hit-call score of the fitted dose curve at least 0.9, where 1 is the maximum). An outline of the steps:
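HUVEC seeded at 9000 cells/well, scratched after 24 h; test chemical added within 30 min, 6-point concentration response in triplicate (0.1% DMSO vehicle). After 24 h wound recovery, cells fixed and Hoechst-stained nuclei in wound area imaged; Cytochalasin D reference control.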

Assay [8] can be described thus: VALA_TUBHUV_Antagonist_TubuleLength: VALA Sciences human Umbilical Vein Endothelial Tubule Formation (TUBHUV) Antagonism Assay (AID 2284325; active = hit-call score of the fitted dose curve at least 0.9, where 1 is the maximum). An outline of the steps:
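HUVEC–HDF co-culture (1:3) pre-grown 3 days with 10 ng/ml VEGF, then 3 days with compound plus VEGF. Fixed, nuclear and CD31 stained; total tubule length by imaging versus 0.1% DMSO; suramin 100 uM positive control.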

Assay [9] is described as follows: VALA_MIGHUV1_ScratchOnly_WoundArea: VALA Sciences human Umbilical Vein Endothelial Cell Migration (MIGHUV) Assay, Area of Scratch Wound Inhibited Recovery (AID 2284336; active = hit-call score of the fitted dose curve at least 0.9, where 1 is the maximum). An outline of the steps: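 HUVEC monolayers (9000 cells/well) were scratched after 24 h, dosed within 30 min (six concentrations, triplicate, 0.1% DMSO), allowed 24 h recovery, then fixed. Hoechst-stained nuclei in the wound imaged; cytochalasin D as reference.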

Assay [10] in a line: VALA_TUBHUV_Agonist_TubuleLength: VALA Sciences human Umbilical Vein Endothelial Tubule Formation (TUBHUV) Agonism Assay (AID 2284337; active = hit-call score of the fitted dose curve at least 0.9, where 1 is the maximum). An outline of the steps: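 HUVEC co-cultured with fibroblasts (1:3) 3 days in 10 ng/ml VEGF, then 3 days with compound plus VEGF; 0.1 % DMSO neutral control. Fixed, nuclear and CD31 stained; tubule length by fluorescence imaging.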
A short description of assay [11]: VALA_TUBIPS_Agonist_CellCount: Viability Assessment in the VALA Sciences human iPS-derived Endothelial Tubule Formation (TUBIPS) Agonism Assay (AID 2284338; active = hit-call score of the fitted dose curve at least 0.9, where 1 is the maximum).
The nature of assay [12]: CCTE_Deisenroth_5AR_NBTE_donor: CCTE's 5alpha-reductase NanoBRET Target Engagement Assay […], Deisenroth Lab (AID 2284319). The note with it: actives raise or lower the signal. An outline of the steps: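 In this secondary endpoint, donor luminescence from SRD5A2-NanoLuc in transfected HEK293T flags artifacts. Test chemical (10 nM - 29.9 uM) is present five hours, tracer the last two; mock-tracer wells run plate-matched; data fitted bidirectionally against DMSO.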
For orientation: In BRET a luciferase serves as donor, and the signal depends on an acceptor being close.

The nature of assay [13]: CCTE_Deisenroth_5AR_NBTE_acceptor: CCTE's 5alpha-reductase NanoBRET Target Engagement Assay - Autofluorescence Screen, Deisenroth Lab (AID 2284321).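 Also: compound fluorescence in the acceptor channel under 460 nm excitation flags autofluorescence artifacts.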 The note with it: actives raise or lower the signal. An outline of the steps:
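Acceptor-channel fluorescence flags artifacts, with excitation fixed at 460 nm. Nominal 100 uM chemical samples were read in triplicate runs, and signal changes were fitted in both directions relative to DMSO.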

For a further assay, the system named is SRD5A2 (gene 6716). The experiment in a line: CCTE_Deisenroth_5AR_NBTE_ratio: CCTE's 5alpha-reductase NanoBRET Target Engagement Assay - Ratio, Deisenroth Lab (AID 2284322). The note with it: actives raise or lower the signal. An outline of the steps:
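Reverse-transfect HEK293T with pNLF1-C-SRD5A2, express 20 h. Pre-incubate cells with chemical 3 h (8-point series, 10 nM - 29.9 uM, duplicate). Add testosterone tracer, 2 h more. Add substrate/inhibitor, read donor and acceptor emission.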

The nature of assay [14]: CCTE_Mundy_HCI_iCellGluta_NOG_NeuriteLength: CCTE's Neurite Outgrowth Assay in iCellGluta cells for Neurite Length, Mundy Lab (AID 2284318; active = hit-call score of the fitted dose curve at least 0.9, where 1 is the maximum). An outline of the steps:
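Automated high-content imaging of betaIII-tubulin (Alexa Fluor-488) and Hoechst-stained cells gave neurite length, normalized to the DMSO baseline.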

The nature of assay [15]: CCTE_Mundy_HCI_iCellGluta_NOG_NeuronCount: CCTE's Neurite Outgrowth Assay in iCellGluta cells for Neuron Count, Mundy Lab (AID 2284340; active = hit-call score of the fitted dose curve at least 0.9, where 1 is the maximum;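 also: cells fixed about 48 h after compound addition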). An outline of the steps:
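Neuron count read by automated high-content imaging of Hoechst 33342 and betaIII-tubulin/Alexa Fluor-488 labelling in human iPSC glutamatergic neurons. Activity fitted relative to DMSO.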

A short description of assay [16]: VALA_TUBIPS_Antagonist_CellCount: Viability Assessment in the VALA Sciences human iPS-derived Endothelial Tubule Formation (TUBIPS) Antagonism Assay (AID 2284335; active = hit-call score of the fitted dose curve at least 0.9, where 1 is the maximum).
A further assay deals with TTR (gene 7276). The experiment in a line: CCTE_GLTED_hTTR_0.5uM: CCTE's human Transthyretin (hTTR) Inhibition Assay, with 0.5uM TTR, Great Lakes Toxicology and Ecology Division (GLTED) Lab (AID 2284320). An outline of the steps:
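Cell-free displacement assay in which human TTR at 0.5 uM was incubated with test chemical for 2 h. Displacement of the ANSA probe was read by fluorescence at 380 nm excitation/475 nm emission. Loss of signal was fitted in the positive direction versus DMSO.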

A short description of assay [17]: TAMU_PeakParms_SingleDonor1434_Asystole: Texas A&M University (TAMU) 1.5-hr Human Induced Pluripotent Stem Cell (iPSC)-derived Cardiomyocytes Calcium (Ca+2) Flux Assay for Cardiotoxicity: Asystole (quiescence of beating) (AID 2284328; active = hit-call score of the fitted dose curve at least 0.9, where 1 is the maximum). An outline of the steps: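 Human iPSC-derived cardiomyocytes (donor 1434) were exposed to 0.2, 1, 10 and 100 uM compound in 0.5% DMSO for 90 min at 37C. Ca2+-dye fluorescence gave average peak frequency; POD is EC95, a 95% beat-rate drop versus DMSO.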

Structures are written as SMILES. Where “and” joins values, the source holds several entries; their conditions need not be identical. Equal entries are not always repeated. Results filed as inconclusive are left out. The source holds several records for some structures; these can differ, active in one and inactive in another. Calls of active or inactive are those of the source. The calls were made as follows, unless noted: active = hit-call score of the fitted dose curve at least 0.9, where 1 is the maximum; inactive = score below 0.9.

We go through 25 molecules from PubChem BioAssay (EPA / NIEHS).

Usually AC50 stands for the concentration giving half of the maximal activity seen.

Take `CC1=C(/C=C/C(C)=C/C=C/C(C)=C/C(=O)O)C(C)(C)CCC1`: the molecule was classed as inactive in assay [1] and in assay [4]. Besides, the values for the AC50 in assay [2], in [3] and in assay [5] were 11.7 µM (active), 4.44 µM (active) and 0.109 µM (active), respectively.
For `CC(O)CO` (stereo not given), the outcome in [2], in assay [3] and in assay [5] was inactive.
Take `CCC(=C(c1ccc(O)cc1)c1ccc(OCCN(C)C)cc1)c1ccccc1`: the result in the assay on IYD (gene 389434) was inactive.
As for `C[C@@H]1C[C@H]2[C@@H]3CCC4=CC(=O)C=C[C@]4(C)[C@@]3(F)[C@@H](O)C[C@]2(C)[C@@]1(O)C(=O)COP(=O)(O)O`, the molecule was classed as inactive in assay [2], in assay [3] and in [5].
In the case of `O=C(O)Cc1cc(I)c(Oc2cc(I)c(O)c(I)c2)c(I)c1`, the call in assay [6], in assay [7], in assay [8], in assay [9], in assay [10] and in [11] was inactive.
Regarding `CCOC(=O)CC(O)(CC(=O)OCC)C(=O)OCC`, the molecule was classed as inactive (in assay [12]; in [13]; in the assay with SRD5A2 (gene 6716)).
On to `OCCC(F)(F)C(F)(F)C(F)(F)C(F)(F)C(F)(F)C(F)(F)F`, for which the molecule was classed as inactive in assay [14] and in [15].
Consider `CCCCCCCCCCCCc1ccccc1S(=O)(=O)O`, for which the molecule was called inactive in assay [6], in [7], in [16] and in assay [9]. The AC50 in the assay on IYD (gene 389434) was 34.4 µM (active); in assay [10], 15.6 µM (active); in assay [11] it was 1.5 µM (active).
As for `CC(C)(C)c1cccc(C(C)(C)C)c1O`, in the assay on IYD (gene 389434), the AC50 is 100 µM (active).
As for `OCCC(F)(F)C(F)(F)C(F)(F)C(F)(F)C(F)(F)C(F)(F)C(F)(F)C(F)(F)F`, in [14], the molecule was classed as inactive.
With `O=C1OC2(c3ccccc31)c1cc(Br)c(O)c(Br)c1Oc1c2cc(Br)c(O)c1Br`, the results for the half-maximal activity concentration (AC50) in the assay on IYD (gene 389434) and with SRD5A2 (gene 6716) were 42.2 µM (active) and 7.55 µM (active), respectively. The outcome in assay [12] and in assay [13] was inactive.
For the molecule `FC(F)(I)C(F)(F)C(F)(F)C(F)(F)C(F)(F)C(F)(F)I`, in the assay with TTR (gene 7276), the AC50 was 1.91 µM (active) and 1.88 µM (active).
On to `CCN(CC)CCNc1ccc(CNC=O)c2sc3ccc(OC)cc3c(=O)c12`, for which the result (in assay [12]; in assay [13]; in the assay on SRD5A2 (gene 6716)) was inactive.
As to `CC#C[C@]1(O)CC[C@H]2[C@@H]3CCC4=CC(=O)CCC4=C3[C@@H](c3ccc(N(C)C)cc3)C[C@@]21C`, the result in assay [1], in assay [14], in [17], in assay [4] and in assay [15] was inactive. Further, the values for the AC50 in assay [14] and in assay [15] were 50 µM (active) and 27.3 µM (active), respectively.
For the molecule `CCCCCCCCCCCCCC[N+](C)(C)C`, the AC50 was 88.3 µM (active) in the assay on IYD (gene 389434), 42.7 µM (active) in assay [12], 26.2 µM (active) in assay [13] and 75.1 µM (active) in the assay with SRD5A2 (gene 6716).
On to `CCCCCCCCOC(=O)CCCCCCCCC(=O)OCCCCCCCC`, for which the molecule was classed as inactive (in assay [12]; in assay [13]; in the assay on SRD5A2 (gene 6716)).
In the case of `c1ccc2c(c1)Cc1ccccc1-2`, the outcome in assay [17] was inactive.
On to `COCC(C)O` (stereo not given), for which the outcome (in assay [12]; in [13]; in the assay with SRD5A2 (gene 6716)) was inactive.
`CN1CCC[C@H]1c1cccnc1`: the outcome in assay [1] was inactive.
For `c1ccc2c(c1)ccc1ccccc12`, the result in assay [17] was inactive.
On to `CC(C)(C)c1ccc(O)c(C(C)(C)C)c1`, for which the concentration at half-maximal activity (AC50) in the assay on IYD (gene 389434) was 100 µM (active).
Take `c1ccc2cc3c(ccc4ccccc43)cc2c1`: the outcome in assay [17] was inactive.
Take `C=C(C)C(=O)OCCC(F)(F)C(F)(F)C(F)(F)C(F)(F)C(F)(F)C(F)(F)F`: the outcome in assay [14] and in assay [15] was inactive.
`COCC(C)OCC(C)O` (stereo not given): the molecule was classed as inactive (in assay [12]; in assay [13]; in the assay on SRD5A2 (gene 6716)).
For the molecule `O=[N+]([O-])c1ccc(O)cc1`, the molecule was classed as inactive in assay [12] and in assay [13]. Besides, in the assay on SRD5A2 (gene 6716), the half-maximal activity concentration (AC50) was 71.2 µM (active).
